Assay outcomes from PubChem BioAssay.
Compounds with a hit are over-represented: about 3.6% of the library has one in this group of screens.
Pf apPOL inh: Pf-apPOL inhibitors, biochemical, fluorescence; Plasmodium falciparum apicoplast DNA polymerase (apPOL); Recombinant Pf-apPOL, molecular beacon fluorescence, 1.5 h; inhibition, % at 10 µM; actives 0.25% (n = 210,000); AID 1794808, 2022
mHTT-CaM PPI inh: mutant huntingtin-calmodulin interaction inhibitors – biochemical, AlphaScreen, primary screen; P42858; AlphaScreen His-mHTT/GST-CaM binding, luminescence; inhibition, % at 15 µM; actives 3.6% (n = 190,000);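 note: 0% = both proteins with DMSO and 100% = one protein alone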
Target sequence (P42858 whole entry, looked up, stated change not applied): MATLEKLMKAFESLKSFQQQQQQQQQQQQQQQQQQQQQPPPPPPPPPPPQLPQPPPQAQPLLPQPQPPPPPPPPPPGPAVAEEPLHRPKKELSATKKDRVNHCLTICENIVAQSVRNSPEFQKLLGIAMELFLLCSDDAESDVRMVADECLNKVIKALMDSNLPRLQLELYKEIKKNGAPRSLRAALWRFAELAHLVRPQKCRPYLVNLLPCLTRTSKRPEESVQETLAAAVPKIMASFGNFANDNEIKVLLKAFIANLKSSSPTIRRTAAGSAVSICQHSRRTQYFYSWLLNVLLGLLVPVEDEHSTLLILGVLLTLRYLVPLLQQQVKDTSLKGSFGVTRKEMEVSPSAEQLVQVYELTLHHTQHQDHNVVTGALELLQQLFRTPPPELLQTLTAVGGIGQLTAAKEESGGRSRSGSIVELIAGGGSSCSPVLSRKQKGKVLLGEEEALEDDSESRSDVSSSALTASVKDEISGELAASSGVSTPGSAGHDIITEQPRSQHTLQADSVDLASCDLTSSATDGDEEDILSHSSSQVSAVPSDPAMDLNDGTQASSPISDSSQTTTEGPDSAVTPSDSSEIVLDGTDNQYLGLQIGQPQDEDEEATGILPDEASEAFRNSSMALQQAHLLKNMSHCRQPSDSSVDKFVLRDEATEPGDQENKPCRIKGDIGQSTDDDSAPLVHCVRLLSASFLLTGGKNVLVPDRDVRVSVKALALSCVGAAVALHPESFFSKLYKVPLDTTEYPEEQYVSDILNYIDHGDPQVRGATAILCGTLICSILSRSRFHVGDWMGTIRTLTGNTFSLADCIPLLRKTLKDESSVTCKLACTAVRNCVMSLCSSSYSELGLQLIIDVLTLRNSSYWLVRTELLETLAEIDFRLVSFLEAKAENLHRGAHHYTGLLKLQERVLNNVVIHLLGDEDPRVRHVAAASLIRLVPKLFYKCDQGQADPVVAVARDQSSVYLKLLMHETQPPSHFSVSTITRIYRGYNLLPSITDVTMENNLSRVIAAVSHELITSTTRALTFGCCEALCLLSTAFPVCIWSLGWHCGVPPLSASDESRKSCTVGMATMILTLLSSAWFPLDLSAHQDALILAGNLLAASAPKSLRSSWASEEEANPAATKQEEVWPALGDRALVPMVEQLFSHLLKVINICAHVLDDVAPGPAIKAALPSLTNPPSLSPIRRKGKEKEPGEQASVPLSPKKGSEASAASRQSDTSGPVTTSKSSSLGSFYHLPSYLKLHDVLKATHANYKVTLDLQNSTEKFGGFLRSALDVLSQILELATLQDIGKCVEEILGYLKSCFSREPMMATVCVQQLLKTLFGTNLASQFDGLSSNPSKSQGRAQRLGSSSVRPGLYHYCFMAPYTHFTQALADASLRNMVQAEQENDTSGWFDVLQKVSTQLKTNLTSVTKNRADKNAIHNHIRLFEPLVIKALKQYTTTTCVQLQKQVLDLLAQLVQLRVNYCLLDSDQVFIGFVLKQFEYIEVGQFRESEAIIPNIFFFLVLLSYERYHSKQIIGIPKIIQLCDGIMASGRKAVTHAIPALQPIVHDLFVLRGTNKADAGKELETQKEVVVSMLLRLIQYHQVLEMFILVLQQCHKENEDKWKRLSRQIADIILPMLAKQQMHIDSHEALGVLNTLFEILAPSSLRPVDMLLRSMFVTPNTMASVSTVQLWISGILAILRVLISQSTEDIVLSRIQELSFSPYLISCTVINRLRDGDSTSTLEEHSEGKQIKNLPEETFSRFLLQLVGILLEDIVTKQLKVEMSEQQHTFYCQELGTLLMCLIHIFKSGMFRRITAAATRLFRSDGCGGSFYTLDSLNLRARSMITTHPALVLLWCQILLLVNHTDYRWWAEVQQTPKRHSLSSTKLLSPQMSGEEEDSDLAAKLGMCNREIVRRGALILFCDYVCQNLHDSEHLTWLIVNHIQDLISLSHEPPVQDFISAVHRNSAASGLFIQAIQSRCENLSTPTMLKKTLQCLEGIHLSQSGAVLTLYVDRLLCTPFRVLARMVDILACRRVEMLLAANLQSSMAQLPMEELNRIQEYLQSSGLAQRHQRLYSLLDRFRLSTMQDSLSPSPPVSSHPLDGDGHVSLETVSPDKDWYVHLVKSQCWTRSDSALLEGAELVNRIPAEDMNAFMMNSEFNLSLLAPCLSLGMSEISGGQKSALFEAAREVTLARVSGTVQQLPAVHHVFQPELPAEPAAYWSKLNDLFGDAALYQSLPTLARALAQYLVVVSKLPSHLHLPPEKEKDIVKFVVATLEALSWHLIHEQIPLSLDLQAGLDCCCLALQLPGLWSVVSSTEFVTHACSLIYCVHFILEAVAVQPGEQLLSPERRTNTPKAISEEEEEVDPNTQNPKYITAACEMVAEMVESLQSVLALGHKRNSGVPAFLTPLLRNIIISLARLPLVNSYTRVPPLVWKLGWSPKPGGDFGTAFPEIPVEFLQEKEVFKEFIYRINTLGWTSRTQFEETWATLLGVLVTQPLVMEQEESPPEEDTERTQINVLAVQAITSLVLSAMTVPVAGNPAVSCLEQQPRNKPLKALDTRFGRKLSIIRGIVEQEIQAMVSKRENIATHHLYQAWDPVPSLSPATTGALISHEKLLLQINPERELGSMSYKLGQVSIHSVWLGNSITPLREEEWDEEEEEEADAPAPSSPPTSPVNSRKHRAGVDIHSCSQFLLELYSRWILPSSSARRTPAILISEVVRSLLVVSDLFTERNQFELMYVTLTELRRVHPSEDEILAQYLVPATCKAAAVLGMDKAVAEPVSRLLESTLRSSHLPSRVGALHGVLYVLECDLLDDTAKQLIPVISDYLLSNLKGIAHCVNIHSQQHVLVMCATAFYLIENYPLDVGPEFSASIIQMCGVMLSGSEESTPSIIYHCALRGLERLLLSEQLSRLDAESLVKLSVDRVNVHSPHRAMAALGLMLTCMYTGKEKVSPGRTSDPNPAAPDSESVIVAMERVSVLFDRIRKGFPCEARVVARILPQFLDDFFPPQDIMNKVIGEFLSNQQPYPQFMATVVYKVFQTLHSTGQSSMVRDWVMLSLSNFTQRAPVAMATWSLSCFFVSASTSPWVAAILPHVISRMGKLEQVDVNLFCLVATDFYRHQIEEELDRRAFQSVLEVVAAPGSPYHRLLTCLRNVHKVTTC
Numbers without * were called inactive; ! = not active in a repeat. Cut-off read from the data, not from the text of the source: active = inhibition above about 50%; inactive = the rest.

SMILES	Pf apPOL inh	mHTT-CaM PPI inh
COc1ccc(CCC(C)NCc2ccccc2OC)cc1 (centres undefined)	-1.9	-10.5
Cc1ccc(CC(=O)N2CCC(c3cnn(-c4ccccc4)c3)CC2)cc1	-8.0	15.1
Cc1c(Cl)cccc1NS(=O)(=O)c1ccc(Cl)cc1	-7.1	-19.4
COC(=O)c1ccc(Cl)cc1NC(=O)N1CCN(C)c2ccccc21	-2.9	48.2
CCOc1ccc(N2COc3ccc(Br)cc3C2)cc1	-0.7	84.0*
Cc1cccnc1N(C(=O)c1ccccc1F)C(=O)c1ccccc1F	0.4	4.8
Cc1nc(-n2cccc2)sc1C(=O)N1CCN(Cc2nc3ccccc3[nH]2)CC1	-8.7	-0.9
CN(C)CCCNC(=O)c1cc2c(n1C)CCN(Cc1ccc(F)cc1)C2	1.8	95.6*
Cc1cc(NS(=O)(=O)c2cccc([N+](=O)[O-])c2)c(C)c(Cl)c1O	-3.6	6.0
CCOc1cc2c(c([N+](=O)[O-])c1)NC(c1ccccc1)C1CC=CC21 (centres undefined)	-2.2	57.0*
COc1cc([N+](=O)[O-])ccc1-c1ccc(C(=O)Nc2ccc(N3CCCCC3)cc2)o1	-5.2	50.6*
CC(C)(C)C(=O)Nc1ccccc1C(=O)NCCC(=O)O	2.4	-2.6
Cc1ccc(C(=O)N2CCCC(c3ccnc(Nc4ccccc4)n3)C2)s1 (centres undefined)	-2.3	61.4*
Cc1ccc(C=C2Oc3c(ccc(O)c3CN3CCC(C)CC3)C2=O)o1	-1.0	43.2
O=[N+]([O-])C(=C1SCCS1)C(=C(Cl)Cl)N1CCOCC1	-5.6	19.0
CCCCCCN1C[C@H](n2cc(C3CC3)nn2)[C@@H](O)C[C@@H]1c1ccc(Cl)cc1	-1.4	100.0*
CC1(c2ccc(Cl)cc2)CC(C)(C)N(C(=O)c2cccnc2)c2ccccc21 (centres undefined)	3.8	48.0
O=C(Nc1cccc(F)c1)C1CCCN(C(=O)c2ccccc2F)C1 (centres undefined)	-7.5	29.8
COc1cccc(CN2CCc3nc(N4CCCC4)ncc3C2)c1OC	3.5	88.3*
COc1cccc(C(=O)N2CCC(c3cnn(-c4cccc(C)c4)c3)CC2)c1	-5.6	14.6
CCC(C)NC(=O)CN1C(=O)/C(=C/c2ccc(C(F)(F)F)cc2)Sc2ccccc21 (centres undefined)	-6.8	1.0
C=CCOc1ccc(C=Nc2ccc(OC)cc2)c(O)c1	-1.8	0.0
CCC(Sc1nnc2c(n1)[nH]c1ccccc12)C(=O)Nc1cccc(C(C)=O)c1 (centres undefined)	1.1	64.8*!
Cc1ccc(C(=O)CC(=O)c2ccccc2O)cc1	-1.1	45.3
Cc1nc(CC(=O)Nc2cccc(F)c2)cs1	0.3	5.9
SMILES	Pf apPOL inh	mHTT-CaM PPI inh
Cc1ccc(C)c(N2CCN(C(=O)C3c4ccccc4CC(=O)N3C)CC2)c1 (centres undefined)	-7.2	43.9
C=CCN(C(=O)c1noc2c1CCCCC2)c1ccccc1	-0.4	-6.2
CCOc1cccc(C(Nc2ccccn2)c2ccc3ccc(C)nc3c2O)c1O (centres undefined)	-6.9	67.0*
COc1ccc(CN2CCc3nc(N4CCCC4)ncc3C2)c(OC)c1	0.9	98.9*
[N-]=[N+]=N[C@@H](CCN1CC[C@H](NC(=O)OCc2ccccc2)CCC1=O)c1ccccc1	-0.2	14.9
COc1ccc(C2Nc3c(OC)ccc(Cl)c3C3C=CCC32)cc1[N+](=O)[O-] (centres undefined)	-0.5	62.0*
Cc1ccc(C(=O)N2CCC(CCNS(=O)(=O)c3cccc(C#N)c3)CC2)cc1	-3.7	50.4*
COCCCNC(=O)N1CCCCCC1c1ccc(Cl)cc1 (centres undefined)	72.2*	4.0
Cc1cccc(OCC(=O)N2CCC3(CC2)NC(=O)N(Cc2ccc(F)cc2)C3=O)c1	-5.1	28.6
O=[N+]([O-])c1cccc(/C=C/c2ccccn2)c1	67.3*	-2.1
COc1ccc(-c2ccc(CN3C(CC(C)C)C(=O)N(Cc4cn(Cc5ccco5)nn4)CCS3(=O)=O)cc2)cc1OC (centres undefined)	-2.5	29.9
Cc1ccc(S(=O)(=O)Nc2cccc(C(=O)Nc3nnc(-c4cccs4)o3)c2)cc1	-237.4	82.5*
O=C(CSc1nnc(-c2ccccc2)c(-c2ccccc2)n1)N1CCCCC1	-2.6	13.3
CCCCCCN1C[C@@H](n2cc(C3CC3)nn2)[C@H](O)C[C@@H]1c1ccc(Cl)cc1	0.9	23.2
Cc1ccccc1C(=O)CC(=O)c1ccccc1O	-2.1	50.2*
CC1(C)CC(=O)C2=C(C1)Nc1nc(-c3ccc(O)cc3)nn1C2c1ccccc1 (centres undefined)	-0.4	-8.5
CCc1ccccc1N1CCN(C(=O)c2cccc(C)c2)C(C)C1=O (centres undefined)	-0.2	-9.6
O=C(Nc1nc(-c2ccc(Br)s2)cs1)c1ccc([N+](=O)[O-])s1	4.8	40.7
